Screening results (PubChem BioAssay)
Most compounds without a hit are left out; they make up all but 4.5% or so of the library.
aSyn 5UTR inh: MLPCN primary screen, SNCA 5' untranslated region; actives 0.82% (n = 300,000); inhibition, % (tested at 7.5 µM); alpha-synuclein 5'UTR reporter, inhibitor activity; in the data active = inhibition above about 60%;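 note: H4 neuroglioblastoma cells stably carrying SNCA 5'UTR luciferase fusion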
697 NFkB inh: inhibitors of PMA/ionomycin-induced NF-kB reporter, 697 cells, primary screen, B-cell NF-kB inhibitor project, cell-based, luminescence, uHTS; 697 B-cell NF-kB luciferase reporter, 16 h; inhibition, % at 4 µM; actives 0.33% (n = 330,000); AID 435022, 2010; in the data active = inhibition above about 35%
Gli-Sufu block: Gli-Sufu pathway antagonists, primary screen, luciferase luminescence, Sufu-KO-LIGHT cells, uHTS | Sufu-KO-LIGHT fibroblasts, Gli luciferase reporter luminescence | inhibition, % at 5 µM | actives 0.74% (n = 340,000) | AID 588413, 2011;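 active = inhibition above about 55%, limit read from the data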
Mdm2 MdmX PPI: inhibitors of human Mdm2-MdmX association, primary screen, cell-based, luminescence, split luciferase, SaOS-2, uHTS; Protein Mdm4 (Homo sapiens) + E3 ubiquitin-protein ligase Mdm2 (Homo sapiens), …; SaOS-2 split-luciferase Mdm2/MdmX complementation; inhibition, % at 8 µM; actives 3% (n = 330,000);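 active = inhibition of at least 50% at 8 µM in the primary screen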
Target sequence (O15151 whole entry, looked up): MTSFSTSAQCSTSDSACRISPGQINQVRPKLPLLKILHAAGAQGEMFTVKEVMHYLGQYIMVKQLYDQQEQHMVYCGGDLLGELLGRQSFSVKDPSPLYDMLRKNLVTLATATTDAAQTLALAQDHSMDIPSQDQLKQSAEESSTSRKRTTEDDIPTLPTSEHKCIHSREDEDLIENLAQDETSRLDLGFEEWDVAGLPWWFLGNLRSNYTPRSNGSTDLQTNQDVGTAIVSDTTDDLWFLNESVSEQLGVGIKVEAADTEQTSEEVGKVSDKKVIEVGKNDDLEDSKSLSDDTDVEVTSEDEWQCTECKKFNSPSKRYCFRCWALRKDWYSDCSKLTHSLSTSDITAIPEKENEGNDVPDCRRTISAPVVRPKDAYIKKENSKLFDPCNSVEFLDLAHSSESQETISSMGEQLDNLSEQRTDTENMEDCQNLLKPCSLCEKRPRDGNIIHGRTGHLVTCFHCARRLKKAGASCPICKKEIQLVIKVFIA
Target sequence (Q00987 whole entry, looked up): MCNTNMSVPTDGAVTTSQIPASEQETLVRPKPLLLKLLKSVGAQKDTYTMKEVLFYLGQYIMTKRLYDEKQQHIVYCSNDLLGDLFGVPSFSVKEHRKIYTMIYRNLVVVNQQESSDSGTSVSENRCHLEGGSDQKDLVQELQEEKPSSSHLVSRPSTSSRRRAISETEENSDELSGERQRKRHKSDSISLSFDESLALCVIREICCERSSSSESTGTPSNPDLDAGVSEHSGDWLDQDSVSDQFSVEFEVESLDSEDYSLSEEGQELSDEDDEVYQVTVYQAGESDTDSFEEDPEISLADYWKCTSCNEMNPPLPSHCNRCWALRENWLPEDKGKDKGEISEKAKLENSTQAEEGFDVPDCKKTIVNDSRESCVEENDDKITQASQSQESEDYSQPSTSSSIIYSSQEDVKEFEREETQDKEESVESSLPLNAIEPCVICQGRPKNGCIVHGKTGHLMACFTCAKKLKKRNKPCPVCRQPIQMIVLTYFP
Jurkat NFkB inh: inhibitors of induced NF-kB luciferase reporter, primary screen, TCR NF-kB activation inhibitor project, cell-based, luminescence, uHTS; actives 0.53% (n = 330,000); inhibition, % at 4 µM; Jurkat, PMA/ionomycin-induced NF-kB luciferase reporter; in the data active = inhibition above about 50%
CSC inhib: cancer stem cell viability inhibitors, primary screen, luminescence. cancer stem cell-like cells viability. inhibition, % at 7.5 µM. actives 1.1% (n = 300,000); in the data active = inhibition above about 75%; tested in HMLE shEcad cells
Mdm2-MdmX conf: Mdm2-MdmX complex disruptors, retested hits, confirmation, luminescence, single concentration. shares compounds with Mdm2 MdmX PPI. Mdm2-MdmX binding, luminescent assay. inhibition, % at 8 µM. actives 55% (n = 10,000); in the data active = inhibition above about 40%
FLuc counter: full-length luciferase signal inhibition, confirmation, counter-screen for Mdm2/MdmX interaction inhibitor project, cell-based, single concentration, SaOS-2; shares compounds with Mdm2 MdmX PPI; SaOS-2 full-length luciferase counterscreen, luminescence; inhibition, % at 8 µM; actives 77% (n = 6,200);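 active = mean inhibition at 8 µM reaching about 37%, which flags the compound as non-specific, limit read from the data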;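 note: p53-null SaOS-2 cells with luciferase driven by a doxycycline-inducible promoter; compound on cells about two nights before reading with doxycycline added after day one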
A number is an active result; - = inactive; ? = inconclusive; . = no result shown.

SMILES	aSyn 5UTR inh	697 NFkB inh	Gli-Sufu block	Mdm2 MdmX PPI	Jurkat NFkB inh	CSC inhib	Mdm2-MdmX conf	FLuc counter
COc1ccc(NC(=O)Cn2c3ccccc3c3nc4n(c(=O)c32)CCS4)cc1	-	-	-	70	-	-	-	.
Cc1ccc(S(=O)(=O)NNC(=O)Nc2cccc(C)c2C)c(C)c1	-	-	-	-	-	-	.	.
CCc1cc(=O)n2[nH]c(-c3ccccc3)c(-c3ccccc3)c2n1	-	-	-	58	-	-	45	52
COc1ccc(S(=O)(=O)N2CCN(S(=O)(=O)c3ccc4c(c3)OCCO4)CC2)cc1	-	-	-	58.2	-	-	-	.
CCc1ccc(N(CC)C(=O)c2ccc3c(Cl)c4c(nc3c2)CCC4)cc1	-	-	-	56	-	.	-	.
COc1ccc(C(C(=O)NCC2CCCO2)N(C(=O)Cn2nnc3ccccc32)c2ccccc2C(C)=O)cc1OC (centres undefined)	-	-	-	-	-	-	.	.
COc1ccc(C2c3ccc4ccccc4c3Oc3ncn(CCO)c(=N)c32)cc1OC (centres undefined)	-	-	-	58	-	-	-	.
Oc1[nH]c2ccc(Br)cc2c1N=NC(=S)N1CCOCC1	-	-	86	96	-	?	98	54
COc1ccccc1NS(=O)(=O)c1ccc(-c2cnc(C3CC3)o2)cc1	-	-	-	69.8	-	-	63.9	80.5
Cc1ccc(N(C)C(=O)c2ccc3c(Cl)c4c(nc3c2)CCC4)cc1C	-	-	-	-	-	.	.	.
COc1ccc(-c2nc(-c3ccc4c(c3)OCO4)[nH]c2-c2ccc(OC)cc2)cc1	-	-	-	67	-	.	-	.
O=C(O)c1ccc(Nc2nc(-c3ccc([N+](=O)[O-])cc3)nc3ccccc23)cc1	-	-	-	-	-	-	.	.
Nc1ccc(N2CCCCC2)cc1N1CCCCC1	85	-	-	80	-	-	-	.
CC(C)(C)C(=O)/C=c1\s/c(=C\c2ccc(-c3ccc([N+](=O)[O-])cc3)o2)c(=O)n1CC(=O)NC(N)=O	-	-	-	68	-	-	58	54
CCC(=O)N1CCc2cc(S(=O)(=O)N3CCN(c4cc(C)ccc4C)CC3)ccc21	-	-	-	-	-	-	.	.
O=C(Nc1ccc(Nc2ccccc2)cc1)c1cc([N+](=O)[O-])ccc1Cl	-	-	-	54	-	78	-	.
O=C(NCC1CCCO1)C(=Cc1cccc([N+](=O)[O-])c1)C(=O)NCC1CCCO1 (centres undefined)	-	-	-	65	-	-	-	45
COc1cc(/C=C/C(=O)N2CCN(C(=O)/C=C/c3cc(OC)c(OC)c(OC)c3)CC2)cc(OC)c1OC	-	-	-	64	-	-	-	.
COc1ccc(-n2nc(C(=O)NCC(=O)NCc3ccccc3OC)c3ccccc3c2=O)cc1	-	-	-	-	-	-	.	.
CCOC(=O)c1c(NC(=O)/C=C/C(=O)O)sc(C)c1-c1ccc(C)c(C)c1	-	-	-	-	-	-	.	.
CCN(CC)C(=O)COc1ccc(/C=N/NC(=O)c2cc(-c3ccccc3OC)nc3ccccc23)cc1OC	-	-	-	-	-	-	.	.
CCCNS(=O)(=O)c1ccc(OCC(=O)N2CCOCC2)cc1	-	-	-	-	-	-	.	.
COc1ccc(C2CC(c3ccccc3)=NN2c2ccc(S(N)(=O)=O)cc2)cc1 (centres undefined)	-	-	-	-	-	-	.	.
CCOC(=O)c1sc(Nc2nc(C)cc(C)n2)nc1C	84.1	-	-	56.6	-	-	60.3	57.2
CC(C)(C)c1cc(C(=O)N/N=C/c2ccccc2O)n(-c2ccccc2)n1	62	-	-	70	-	117	77	-
SMILES	aSyn 5UTR inh	697 NFkB inh	Gli-Sufu block	Mdm2 MdmX PPI	Jurkat NFkB inh	CSC inhib	Mdm2-MdmX conf	FLuc counter
COc1cc([N+](=O)[O-])cc(CN2CCCCC2)c1O	-	-	-	-	-	-	.	.
Cc1ccc(NC(=O)c2cc(N3C(=O)CCC3=O)ccc2N2CCCCC2)cc1	-	-	-	-	-	-	.	.
Cn1c(/C=C/c2cccc([N+](=O)[O-])c2)c([N+](=O)[O-])c(=O)n(C)c1=O	-	-	-	84	-	-	52	43
CC(C)N(Cc1ccccc1)C(=O)COC(=O)c1cc(S(=O)(=O)N(C)C)ccc1N1CCCC1	.	-	-	-	-	-	.	.
O=C(NCCc1ccccc1)Nc1ccc2c(c1)OCO2	-	-	-	-	-	.	.	.
Cc1[nH]n(-c2ccccc2)c(=O)c1N=Nc1c(O)cc(S(=O)(=O)N(C)C)c2ccccc12	70.7	-	-	82.1	-	-	79.5	56.6
Nc1nc(-c2cc(-c3ccccc3)no2)cs1	-	-	-	-	-	.	.	.
O=C1C=CC(=C(c2ccc(O)cc2)c2ccc(O)cc2)C=C1	.	-	-	91	-	.	70	45
CCN1CCN(Cc2ccc(NC(=O)c3ccc(C)c(NC(=O)C4=NN(c5ccccc5)C(=O)C4)c3)cc2C(F)(F)F)CC1	-	-	-	-	-	-	.	.
CC[C@H](C)[C@@H](C(=O)NCCCCCCCCCCC(=O)N1CCN(C(=O)OC(C)(C)C)CC1)n1cc(CCCCN=C(NC(=O)OC(C)(C)C)NC(=O)OC(C)(C)C)nn1	.	-	.	64	-	-	-	.
CCOc1ccc(CN(C)C(=O)c2ccc(S(=O)(=O)N(C)c3ccccc3OC)cc2)cc1	.	-	-	-	-	.	.	.
O=C(CCC(=O)N1CCN(c2ccc(O)cc2)CC1)c1cccs1	-	-	-	-	-	-	.	.
O=C1[C@H](Oc2ccccc2)[C@@H](c2ccncc2)N1c1ccncc1	.	-	-	-	.	.	.	.
CCN(CC)C(=O)[C@H]1CC(CC(=O)NCc2ccc(OC)c(OC)c2)C(=O)N2CCc3c([nH]c4ccc(OC)cc34)[C@]12C (some centres undefined)	.	-	-	-	.	.	.	.
CC1(C)CC(=O)C(N=Nc2ccc(OC(F)F)cc2)=C(O)C1	-	-	-	-	-	-	.	.
COCCn1nnnc1C(C(C)C)N1CCCC(C)C1 (centres undefined)	-	-	-	-	-	-	.	.
CCOc1ccc(C2Oc3nc(SC)nnc3-c3ccccc3N2C(C)=O)cc1OC (centres undefined)	-	-	-	-	-	-	.	.
Cc1ccc(S(=O)(=O)Nc2cc(-c3nn(C)c(=O)c4ccccc34)ccc2N2CCOCC2)cc1	78	-	-	86	-	-	77	-
CC(C)=CCc1cc2c(=O)c3c(O)c4c(cc3oc2c(O)c1O)OC(C)C4(C)C (centres undefined)	-	-	.	92	-	-	-	63
